This note sets out measurements from PubChem BioAssay.

What is called inhibition is the relative decrease from the control value, in per cent.

A short description of experiment [1]: antimalarial activity against Dd2 strain (AID 2302;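 active means growth inhibition above 50% at the single 2 µM test dose, taken to imply half-maximal potency below 2 µM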;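 further: 0% = DMSO untreated growth and 100% = chloroquine plus artemisinin killed control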). The settings on record: P. falciparum Dd2 in RBCs, LDH growth readout, 72 h; at 2 µM; active compounds read high.
A short description of experiment [2]: HepG2 cytotoxicity, primary screen, cytotoxicity control for P. falciparum antimalarial project, cell-based, ATP luminescence (AID 2303;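 active means inhibition above 50%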;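 further: 0% = DMSO wells and 100% = digitonin-killed cells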). The following applies: HepG2 viability, 24-48 h, at 10 µM, active compounds read high.
In experiment [3] the target is L-lactate dehydrogenase (Plasmodium falciparum (isolate CDC / Honduras)) (UniProt Q27743). Kind of experiment: PfLDH activity inhibition – cell lysate, 3D7 strain, counter-screen for P. falciparum growth inhibition project (AID 2304).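 Further: 0% = vehicle and 100% = reference inhibitor.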 The settings on record: P. falciparum 3D7 crude extract, LDH APAD/NBT absorbance; at 2 µM; active compounds read high.
Experiment [4] can be described thus: inhibition of 3D7 malaria parasite growth – strain 3D7 (AID 2306).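 Further: 0% = DMSO wells and 100% = chloroquine plus artemisinin control wells.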 The following applies: P. falciparum 3D7 erythrocytic growth, LDH absorbance, 72 h; at 2 µM; active compounds read high.
The target in experiment [5] is Calcium-dependent protein kinase 1 (Plasmodium falciparum (isolate 3D7)) (UniProt P62344). As to the kind of experiment: PfCDPK1 kinase inhibitors, biochemical, TCAMS library (AID 1159585; cut-off not given, nearly all actives have IC50 up to about 0.98 µM;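 further: inhibitors leave more ATP so luminescence rises with inhibition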). The following applies: recombinant PfCDPK1, Kinase-Glo ATP depletion luminescence. A general note: Kinase-Glo measures the ATP left after a reaction by luminescence.
In experiment [6] the target is Plasmodium falciparum protein kinase 6 (PK6, PF3D7_1337100) (UniProt Q8IDW1). Kind of experiment: PfPK6 kinase inhibitors, biochemical, TCAMS library (AID 1159586). The settings on record: recombinant PfPK6, Kinase-Glo ATP depletion luminescence.
Experiment [7] concerns the target Protein kinase 7 (PK7), Plasmodium falciparum 3D7 (PF3D7_0213400) (UniProt Q7YTF7). As to the kind of experiment: inhibition of Plasmodium PK7 catalytic activity – biochemical, TCAMS antimalarial set, Kinase-Glo luminescence (AID 1159587). The settings on record: recombinant PfPK7, Kinase-Glo ATP depletion luminescence.
Experiment [8] has as its target Calcium-dependent protein kinase 4 (Plasmodium falciparum (isolate 3D7)) (UniProt Q8IBS5). Kind of experiment: PfCDPK4 kinase inhibitors, biochemical, TCAMS library (AID 1159588; cut-off not given, nearly all actives have IC50 up to about 0.91 µM). The settings on record: recombinant PfCDPK4, Kinase-Glo ATP depletion luminescence.

A number with no mark means an inactive call. For some of these results: Measured potencies and affinities stand elsewhere. The source made the active and inactive calls. Unless noted, how the calls were made is not given here.

Protein kinase 7 (PK7), Plasmodium falciparum 3D7 (PF3D7_0213400), sequence (Q7YTF7 1-343): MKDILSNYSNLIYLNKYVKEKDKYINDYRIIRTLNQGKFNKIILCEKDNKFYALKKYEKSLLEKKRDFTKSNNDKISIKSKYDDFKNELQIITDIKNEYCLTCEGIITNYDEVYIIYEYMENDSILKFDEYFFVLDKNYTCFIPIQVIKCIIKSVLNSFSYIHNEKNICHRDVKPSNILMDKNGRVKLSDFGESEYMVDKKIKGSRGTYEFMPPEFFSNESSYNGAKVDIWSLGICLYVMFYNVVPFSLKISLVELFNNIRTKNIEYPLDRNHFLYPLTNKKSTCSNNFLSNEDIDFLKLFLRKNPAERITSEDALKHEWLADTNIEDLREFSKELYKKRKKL
Plasmodium falciparum protein kinase 6 (PK6, PF3D7_1337100), sequence (Q8IDW1 1-305): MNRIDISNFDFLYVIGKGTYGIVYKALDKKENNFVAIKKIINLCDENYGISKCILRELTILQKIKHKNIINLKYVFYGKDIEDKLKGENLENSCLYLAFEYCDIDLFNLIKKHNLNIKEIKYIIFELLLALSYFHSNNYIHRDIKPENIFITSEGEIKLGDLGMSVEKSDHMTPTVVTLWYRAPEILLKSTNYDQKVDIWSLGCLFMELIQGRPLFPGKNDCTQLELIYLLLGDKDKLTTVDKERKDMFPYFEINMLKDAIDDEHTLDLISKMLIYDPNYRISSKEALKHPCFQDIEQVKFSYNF
L-lactate dehydrogenase (Plasmodium falciparum (isolate CDC / Honduras)), sequence (Q27743 whole entry, looked up): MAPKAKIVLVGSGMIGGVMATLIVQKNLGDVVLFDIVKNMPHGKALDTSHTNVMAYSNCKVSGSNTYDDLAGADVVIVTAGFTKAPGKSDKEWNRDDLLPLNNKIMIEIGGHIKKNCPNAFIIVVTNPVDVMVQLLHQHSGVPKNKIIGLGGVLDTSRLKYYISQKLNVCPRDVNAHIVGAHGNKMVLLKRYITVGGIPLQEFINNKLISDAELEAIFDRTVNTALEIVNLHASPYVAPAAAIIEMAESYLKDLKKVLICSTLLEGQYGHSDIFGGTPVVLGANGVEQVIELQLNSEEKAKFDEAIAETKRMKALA
Calcium-dependent protein kinase 4 (Plasmodium falciparum (isolate 3D7)), sequence (Q8IBS5 whole entry, looked up): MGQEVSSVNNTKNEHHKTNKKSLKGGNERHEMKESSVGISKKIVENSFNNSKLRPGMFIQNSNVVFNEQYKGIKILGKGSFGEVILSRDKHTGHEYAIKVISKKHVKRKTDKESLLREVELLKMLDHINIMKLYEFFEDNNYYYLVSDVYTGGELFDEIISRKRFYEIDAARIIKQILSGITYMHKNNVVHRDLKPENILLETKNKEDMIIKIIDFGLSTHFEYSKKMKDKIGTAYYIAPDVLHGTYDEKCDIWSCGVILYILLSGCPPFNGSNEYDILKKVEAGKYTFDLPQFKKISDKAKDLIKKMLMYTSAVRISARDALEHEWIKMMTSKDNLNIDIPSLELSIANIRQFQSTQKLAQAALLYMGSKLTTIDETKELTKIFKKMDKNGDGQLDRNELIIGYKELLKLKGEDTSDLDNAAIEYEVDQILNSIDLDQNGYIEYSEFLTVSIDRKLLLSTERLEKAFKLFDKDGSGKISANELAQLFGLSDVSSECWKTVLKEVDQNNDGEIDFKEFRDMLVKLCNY
Calcium-dependent protein kinase 1 (Plasmodium falciparum (isolate 3D7)), sequence (P62344 whole entry, looked up): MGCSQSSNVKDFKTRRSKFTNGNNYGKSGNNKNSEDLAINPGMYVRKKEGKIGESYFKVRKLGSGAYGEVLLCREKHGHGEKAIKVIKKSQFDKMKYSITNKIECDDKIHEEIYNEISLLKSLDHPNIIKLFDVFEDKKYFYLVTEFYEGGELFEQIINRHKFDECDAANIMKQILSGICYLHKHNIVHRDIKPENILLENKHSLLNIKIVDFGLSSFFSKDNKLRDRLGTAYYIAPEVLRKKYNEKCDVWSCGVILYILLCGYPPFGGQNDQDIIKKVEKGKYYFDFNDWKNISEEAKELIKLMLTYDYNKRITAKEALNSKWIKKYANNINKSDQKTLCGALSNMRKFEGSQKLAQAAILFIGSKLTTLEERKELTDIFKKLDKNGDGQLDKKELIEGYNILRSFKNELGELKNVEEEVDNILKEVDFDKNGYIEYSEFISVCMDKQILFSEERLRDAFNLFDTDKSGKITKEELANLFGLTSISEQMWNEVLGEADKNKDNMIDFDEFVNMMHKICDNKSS

As for `CCCc1cc(Cc2cnc(N)nc2N)cc(CCC)c1OCCCCC(=O)O`, the growth inhibition in experiment [1] is 23%; in experiment [4], 95% (active). Besides, the inhibition in experiment [2] was 18%; in experiment [3], -2%. Further, the outcome in experiment [5], in experiment [6], in experiment [7] and in experiment [8] was inactive.

Take `COc1ccc(-n2cc(CNCCCn3ccnc3)c(-c3cccc(F)c3)n2)cc1`: the results for the growth inhibition in experiment [1] and in experiment [4] were 17% and 98% (active), respectively. Also, the inhibition was 21% in experiment [2] and 0% in experiment [3]. The result in experiment [5], in experiment [6], in experiment [7] and in experiment [8] was inactive.

Take `CCOC(=O)c1c(-c2ccccc2)[nH]c2c(sc3ccccc32)c1=O`: the growth inhibition in experiment [1] was 65% (active); in experiment [4], 97% (active). Besides, the inhibition is 2% in experiment [2] and -5% in experiment [3]. Besides, the result in experiment [5], in experiment [6], in experiment [7] and in experiment [8] was inactive.

Turning to `CN(Cc1cccc(O)c1)C1CCN(c2cc(NC(=O)c3cccc(F)c3)ccn2)CC1`, the growth inhibition in experiment [1] is 37%; in experiment [4], 98% (active). The inhibition was -2% in experiment [2] and 0% in experiment [3]. The outcome in experiment [5], in experiment [6], in experiment [7] and in experiment [8] was inactive.

`Clc1ccc2c(NN=Cc3ccccc3)ccnc2c1`: the growth inhibition is 94% (active) in experiment [1] and 100% (active) in experiment [4]. Moreover, the inhibition in experiment [2] was -6%; in experiment [3] it was -3%. The outcome in experiment [5], in experiment [6], in experiment [7] and in experiment [8] was inactive.

With `COc1cccc(CNC(=O)c2ccnc(-c3ccc(CNCCOc4ccccc4)cc3)c2)c1`, the growth inhibition in experiment [1] was 10%; in experiment [4], 83% (active). Further, the inhibition in experiment [2] was 23%; in experiment [3], -4%. Besides, the outcome in experiment [5], in experiment [6], in experiment [7] and in experiment [8] was inactive.

As for `O=C(Nc1ccc(Cl)c(-c2nc3ccccc3[nH]2)c1)c1ccc(-c2ccc(Cl)cc2)o1`, the growth inhibition is 22% in experiment [1] and 89% (active) in experiment [4]. Further, the results for the inhibition in experiment [2] and in experiment [3] were 16% and 0%, respectively. Moreover, the result in experiment [5], in experiment [6], in experiment [7] and in experiment [8] was inactive.

`O=C(Nc1cccc(N2CCC(NCc3cccnc3)CC2)c1)c1cccc(C(F)(F)F)c1`: the growth inhibition in experiment [1] was 2%; in experiment [4] it was 98% (active). Further, the inhibition in experiment [2] is 26%; in experiment [3], -3%. Moreover, the result in experiment [5], in experiment [6], in experiment [7] and in experiment [8] was inactive.

`CSc1ccc(CN2CCC(NC(=O)c3ccc(-c4cccc(C(F)(F)F)c4)s3)CC2)cc1`: the growth inhibition is 9% in experiment [1] and 90% (active) in experiment [4]. Moreover, the figures for the inhibition in experiment [2] and in experiment [3] were 68% (active) and -2%, respectively. Further, the outcome in experiment [5], in experiment [6], in experiment [7] and in experiment [8] was inactive.

`COc1ccc(Oc2ccc(-c3c(C)[nH]c(C)c(Cl)c3=O)cc2)cc1`: the growth inhibition in experiment [1] and in experiment [4] was 97% (active) in each case. Besides, the inhibition is -2% in experiment [2] and -3% in experiment [3]. In addition, the outcome in experiment [5], in experiment [6], in experiment [7] and in experiment [8] was inactive.

As for `Cn1cc(CCNc2ccnc(NCCc3coc4ccccc34)n2)c2ccccc21`, the growth inhibition in experiment [1] is 28%; in experiment [4] it was 87% (active). For the same compound, the inhibition was 26% in experiment [2] and 6% in experiment [3]. In addition, the result in experiment [5], in experiment [6], in experiment [7] and in experiment [8] was inactive.

For the compound `COc1ccc2ncc(C#N)c(CCN3C[C@H](CNCc4ccccc4)[C@H](O)C3)c2n1`, the figures for the growth inhibition in experiment [1] and in experiment [4] were 24% and 91% (active), respectively. In addition, the inhibition is 3% in experiment [2] and 4% in experiment [3]. In addition, the result in experiment [5], in experiment [6], in experiment [7] and in experiment [8] was inactive.

As to `CN(CCCc1c[nH]c2ccccc12)CCC1CCC(NC(=O)/C=C/c2ccc(Cl)c(Cl)c2)CC1` (stereo not given), the growth inhibition in experiment [1] is 63% (active); in experiment [4], 99% (active). The figures for the inhibition in experiment [2] and in experiment [3] were 38% and -3%, respectively. In addition, the outcome in experiment [5], in experiment [6], in experiment [7] and in experiment [8] was inactive.

For the compound `COc1c(O)cc2oc(-c3ccc(O)cc3)cc(=O)c2c1O`, the figures for the growth inhibition in experiment [1] and in experiment [4] were 0% and 96% (active), respectively. Besides, the inhibition was 6% in experiment [2] and -1% in experiment [3]. The result in experiment [5], in experiment [6], in experiment [7] and in experiment [8] was inactive.

`O=C(Nc1cccc(-c2cccc(F)c2)c1)C1CCN(Cc2ccc(O)cc2)CC1`: the growth inhibition is 2% in experiment [1] and 87% (active) in experiment [4]. In addition, the inhibition in experiment [2] was 13%; in experiment [3], 3%. In addition, the outcome in experiment [5], in experiment [6], in experiment [7] and in experiment [8] was inactive.

Consider `Oc1ccc(CCNc2nc(N/N=C/c3ccc(Cl)cc3)nc(N3CCNCC3)n2)cc1`, for which the growth inhibition in experiment [1] is 68% (active); in experiment [4] it was 100% (active). The inhibition is 14% in experiment [2] and 5% in experiment [3]. Moreover, the outcome in experiment [5], in experiment [6], in experiment [7] and in experiment [8] was inactive.

For `CCCC(C)Nc1nc(C)cc(N[C@@H](CC(C)C)C(=O)NCc2cccc(F)c2)n1` (stereo not given in full), the growth inhibition is 63% (active) in experiment [1] and 96% (active) in experiment [4]. Also, the inhibition in experiment [2] is 1%; in experiment [3] it was 0%. The outcome in experiment [5], in experiment [6], in experiment [7] and in experiment [8] was inactive.

Take `Cc1cccc2[nH]c(-c3cccc(-c4ccc(C(=O)NCc5ccccc5S(C)(=O)=O)cc4)c3)nc12`: the growth inhibition in experiment [1] was 27%; in experiment [4], 100% (active). Besides, the values for the inhibition in experiment [2] and in experiment [3] were 17% and 1%, respectively. Moreover, the outcome in experiment [5], in experiment [6], in experiment [7] and in experiment [8] was inactive.

`Cn1cnc(CCNC(=O)c2ccc(-c3ccc(-c4nc5ccc(F)cc5[nH]4)cc3)cc2)c1`: the growth inhibition was 15% in experiment [1] and 92% (active) in experiment [4]. Also, the inhibition in experiment [2] was 17%; in experiment [3], 0%. Further, the outcome in experiment [5], in experiment [6], in experiment [7] and in experiment [8] was inactive.

Turning to `CC(C)N1CCN(CCCNc2c3ccccc3nc3ccccc23)CC1`, the figures for the growth inhibition in experiment [1] and in experiment [4] were 1% and 100% (active), respectively. The inhibition in experiment [2] was 29%; in experiment [3] it was 8%. Moreover, the outcome in experiment [5], in experiment [6], in experiment [7] and in experiment [8] was inactive.
